From the supplement of paper PMC10849652
The full data set covers some 7,900 targets. This sample favours those with a hit. About 0.6% of all pairs of compound and target were hits.

These targets were tested with COc1cc(C(=O)O)ccc1NC(=O)[C@@H]1N[C@@H](CC(C)(C)C)[C@](C#N)(c2ccc(Cl)cc2F)[C@H]1c1cccc(Cl)c1F [idasanutlin] (assay: log2 fold change, soluble protein after heating vs DMSO (PISA); higher = thermal stabilisation; K562 cells, 10 uM, 30 min; active = over 0.2 and 3.5 SD of the protein, either way, in both replicates (recomputed)).
Method in brief: (§1)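 Soluble protein was defined as the supernatant after 21,000xg for 90 min. It came from K562 cells at 2×10^6 cells/mL given 10 μM compound for 30 min, heated in aliquots for 3 min across 48°C-58°C, pooled, and extracted in PBS with 0.5% NP-40 at 4°C, and was quantified by TMTpro 16plex LC-MS/MS with equalised channel sums. Thermal stability against control samples, from duplicates, is reported as log2 fold change.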

UniProt P13010, sequence (P13010 whole entry, looked up): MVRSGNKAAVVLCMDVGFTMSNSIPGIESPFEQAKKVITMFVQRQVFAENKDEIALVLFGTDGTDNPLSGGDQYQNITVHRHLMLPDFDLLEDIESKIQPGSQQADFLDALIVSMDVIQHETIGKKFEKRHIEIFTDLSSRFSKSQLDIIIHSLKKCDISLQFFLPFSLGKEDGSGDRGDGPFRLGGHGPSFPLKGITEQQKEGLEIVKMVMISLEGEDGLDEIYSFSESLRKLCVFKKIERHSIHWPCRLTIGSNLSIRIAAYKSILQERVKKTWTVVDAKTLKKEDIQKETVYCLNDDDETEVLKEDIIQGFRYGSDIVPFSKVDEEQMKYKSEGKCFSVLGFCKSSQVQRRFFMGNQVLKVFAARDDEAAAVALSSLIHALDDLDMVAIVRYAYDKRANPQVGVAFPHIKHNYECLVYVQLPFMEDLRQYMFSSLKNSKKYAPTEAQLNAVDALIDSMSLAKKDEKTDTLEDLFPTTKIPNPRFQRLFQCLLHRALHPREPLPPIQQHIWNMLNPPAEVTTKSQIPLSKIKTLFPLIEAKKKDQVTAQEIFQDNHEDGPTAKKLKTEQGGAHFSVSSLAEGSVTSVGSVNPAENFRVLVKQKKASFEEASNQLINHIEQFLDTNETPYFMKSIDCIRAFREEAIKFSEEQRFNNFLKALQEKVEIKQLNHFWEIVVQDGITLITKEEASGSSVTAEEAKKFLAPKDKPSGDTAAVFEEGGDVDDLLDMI
UniProt Q9NQH7, sequence (Q9NQH7 whole entry, looked up): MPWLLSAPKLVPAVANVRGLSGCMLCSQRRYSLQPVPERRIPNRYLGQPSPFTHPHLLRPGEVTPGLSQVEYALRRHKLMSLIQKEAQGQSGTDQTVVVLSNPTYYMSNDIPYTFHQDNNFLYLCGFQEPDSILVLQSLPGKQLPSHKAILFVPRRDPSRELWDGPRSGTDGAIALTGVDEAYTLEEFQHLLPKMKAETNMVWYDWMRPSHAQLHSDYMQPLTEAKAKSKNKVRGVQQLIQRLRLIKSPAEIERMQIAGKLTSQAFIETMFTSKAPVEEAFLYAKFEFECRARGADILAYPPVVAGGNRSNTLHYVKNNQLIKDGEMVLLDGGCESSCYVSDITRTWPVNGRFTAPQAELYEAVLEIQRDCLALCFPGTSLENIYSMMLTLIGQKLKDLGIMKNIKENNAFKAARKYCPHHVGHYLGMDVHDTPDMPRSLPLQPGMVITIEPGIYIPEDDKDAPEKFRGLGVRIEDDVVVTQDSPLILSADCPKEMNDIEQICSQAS
UniProt P02585, sequence (P02585 whole entry, looked up): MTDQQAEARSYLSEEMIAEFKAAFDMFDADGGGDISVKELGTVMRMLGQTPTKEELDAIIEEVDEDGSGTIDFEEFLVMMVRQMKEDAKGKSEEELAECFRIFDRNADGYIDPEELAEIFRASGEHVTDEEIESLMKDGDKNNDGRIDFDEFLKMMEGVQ
UniProt O14787, sequence (O14787 whole entry, looked up): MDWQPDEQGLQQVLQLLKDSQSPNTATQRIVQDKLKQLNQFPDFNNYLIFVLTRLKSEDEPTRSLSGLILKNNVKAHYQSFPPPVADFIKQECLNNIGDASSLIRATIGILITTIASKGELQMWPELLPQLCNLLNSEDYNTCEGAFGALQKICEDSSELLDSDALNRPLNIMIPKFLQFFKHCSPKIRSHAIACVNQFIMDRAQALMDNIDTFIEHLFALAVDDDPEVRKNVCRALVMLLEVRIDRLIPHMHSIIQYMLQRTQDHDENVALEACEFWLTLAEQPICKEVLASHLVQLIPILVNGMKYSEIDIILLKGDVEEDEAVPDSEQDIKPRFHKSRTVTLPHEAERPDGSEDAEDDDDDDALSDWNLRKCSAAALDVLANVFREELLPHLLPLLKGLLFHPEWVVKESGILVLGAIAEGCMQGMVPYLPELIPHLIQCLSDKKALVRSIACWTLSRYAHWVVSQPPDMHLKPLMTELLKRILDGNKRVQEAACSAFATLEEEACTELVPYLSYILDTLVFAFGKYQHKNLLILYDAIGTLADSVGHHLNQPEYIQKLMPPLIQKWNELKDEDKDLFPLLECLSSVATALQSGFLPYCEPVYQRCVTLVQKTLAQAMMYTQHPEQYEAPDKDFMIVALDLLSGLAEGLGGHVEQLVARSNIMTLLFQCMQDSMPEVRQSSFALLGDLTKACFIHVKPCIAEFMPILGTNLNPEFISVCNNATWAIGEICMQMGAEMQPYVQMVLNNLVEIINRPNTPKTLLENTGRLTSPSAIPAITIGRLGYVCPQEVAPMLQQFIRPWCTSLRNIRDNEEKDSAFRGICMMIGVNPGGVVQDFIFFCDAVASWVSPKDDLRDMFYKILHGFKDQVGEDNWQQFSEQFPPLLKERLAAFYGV
UniProt Q9UEU0, sequence (Q9UEU0 whole entry, looked up): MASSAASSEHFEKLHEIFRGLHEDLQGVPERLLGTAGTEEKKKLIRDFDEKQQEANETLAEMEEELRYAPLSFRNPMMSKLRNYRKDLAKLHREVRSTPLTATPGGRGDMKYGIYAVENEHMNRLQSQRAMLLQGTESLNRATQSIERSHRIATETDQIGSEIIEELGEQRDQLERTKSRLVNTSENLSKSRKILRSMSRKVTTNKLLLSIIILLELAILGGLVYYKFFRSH
UniProt Q01081, sequence (Q01081 whole entry, looked up): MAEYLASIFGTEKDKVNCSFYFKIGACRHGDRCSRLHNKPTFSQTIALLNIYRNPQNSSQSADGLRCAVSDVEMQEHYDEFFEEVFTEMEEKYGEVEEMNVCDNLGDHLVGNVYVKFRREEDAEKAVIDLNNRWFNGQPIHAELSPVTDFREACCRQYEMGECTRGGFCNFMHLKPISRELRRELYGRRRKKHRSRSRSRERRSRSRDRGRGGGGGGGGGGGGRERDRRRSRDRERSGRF
UniProt Q96AJ9, sequence (Q96AJ9 whole entry, looked up): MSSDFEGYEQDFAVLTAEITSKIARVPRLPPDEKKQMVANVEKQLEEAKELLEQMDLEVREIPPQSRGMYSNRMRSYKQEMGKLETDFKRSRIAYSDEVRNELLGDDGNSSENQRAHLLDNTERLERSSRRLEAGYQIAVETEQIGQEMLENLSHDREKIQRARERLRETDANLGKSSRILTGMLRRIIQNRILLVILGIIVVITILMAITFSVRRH
UniProt Q13263, sequence (Q13263 whole entry, looked up): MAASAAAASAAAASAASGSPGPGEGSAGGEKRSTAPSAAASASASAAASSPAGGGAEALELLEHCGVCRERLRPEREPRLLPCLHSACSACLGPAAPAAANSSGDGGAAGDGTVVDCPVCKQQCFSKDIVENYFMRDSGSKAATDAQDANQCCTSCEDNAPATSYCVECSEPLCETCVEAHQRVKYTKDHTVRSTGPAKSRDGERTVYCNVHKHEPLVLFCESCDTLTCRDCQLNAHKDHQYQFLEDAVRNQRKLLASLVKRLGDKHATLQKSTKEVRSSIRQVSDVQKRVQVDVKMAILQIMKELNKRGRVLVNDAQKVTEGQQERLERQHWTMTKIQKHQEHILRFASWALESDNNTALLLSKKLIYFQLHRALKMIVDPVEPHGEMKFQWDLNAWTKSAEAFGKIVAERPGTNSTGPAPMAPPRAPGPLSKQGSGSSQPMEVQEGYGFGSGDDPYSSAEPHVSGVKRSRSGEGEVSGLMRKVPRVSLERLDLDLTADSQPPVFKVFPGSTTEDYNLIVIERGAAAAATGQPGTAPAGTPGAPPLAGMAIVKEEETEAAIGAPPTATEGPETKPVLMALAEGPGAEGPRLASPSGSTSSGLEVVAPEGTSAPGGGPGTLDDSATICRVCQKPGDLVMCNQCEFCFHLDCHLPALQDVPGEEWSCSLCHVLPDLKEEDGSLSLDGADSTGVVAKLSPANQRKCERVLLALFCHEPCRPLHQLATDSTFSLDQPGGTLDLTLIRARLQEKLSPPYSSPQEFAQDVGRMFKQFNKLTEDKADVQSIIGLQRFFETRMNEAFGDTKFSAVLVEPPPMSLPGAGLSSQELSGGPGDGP
UniProt Q99816, sequence (Q99816 whole entry, looked up): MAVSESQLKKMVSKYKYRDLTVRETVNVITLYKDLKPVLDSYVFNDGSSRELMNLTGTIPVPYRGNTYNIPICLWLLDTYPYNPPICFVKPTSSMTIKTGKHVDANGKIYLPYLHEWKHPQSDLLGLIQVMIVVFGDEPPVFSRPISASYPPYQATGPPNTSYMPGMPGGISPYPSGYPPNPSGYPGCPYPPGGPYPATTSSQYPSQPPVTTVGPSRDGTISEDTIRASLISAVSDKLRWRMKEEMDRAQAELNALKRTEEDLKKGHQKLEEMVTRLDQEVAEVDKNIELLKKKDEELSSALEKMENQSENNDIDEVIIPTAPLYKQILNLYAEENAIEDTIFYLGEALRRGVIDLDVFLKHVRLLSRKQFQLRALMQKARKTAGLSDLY
UniProt Q9NP79, sequence (Q9NP79 whole entry, looked up): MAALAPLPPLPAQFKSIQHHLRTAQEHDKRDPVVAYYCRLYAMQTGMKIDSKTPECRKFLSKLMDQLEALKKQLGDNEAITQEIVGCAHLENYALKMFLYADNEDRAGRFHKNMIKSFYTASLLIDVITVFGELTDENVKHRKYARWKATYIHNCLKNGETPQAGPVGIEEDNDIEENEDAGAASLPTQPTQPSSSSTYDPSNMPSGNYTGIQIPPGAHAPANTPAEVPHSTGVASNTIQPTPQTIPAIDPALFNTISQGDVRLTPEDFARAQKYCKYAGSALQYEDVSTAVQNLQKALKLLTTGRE
UniProt Q7Z7E8, sequence (Q7Z7E8 whole entry, looked up): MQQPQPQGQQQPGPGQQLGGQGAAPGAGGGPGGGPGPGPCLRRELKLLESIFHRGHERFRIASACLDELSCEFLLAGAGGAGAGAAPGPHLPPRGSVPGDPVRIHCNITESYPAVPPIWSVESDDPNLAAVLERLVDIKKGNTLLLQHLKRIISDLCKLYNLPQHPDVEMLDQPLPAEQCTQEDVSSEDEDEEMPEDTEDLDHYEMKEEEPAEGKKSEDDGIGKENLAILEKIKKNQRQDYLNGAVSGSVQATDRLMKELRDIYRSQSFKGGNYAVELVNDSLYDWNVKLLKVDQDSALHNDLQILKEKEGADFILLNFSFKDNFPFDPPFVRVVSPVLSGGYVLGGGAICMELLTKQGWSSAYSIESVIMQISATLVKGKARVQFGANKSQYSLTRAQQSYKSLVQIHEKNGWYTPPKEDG

log2 fold change, inactive:
TSG101 (UniProt Q99816) -0.031
VTA1 (UniProt Q9NP79) -0.094
VDAC1 (UniProt P21796) -0.004
WASHC2C, A0A096LPC5 0.146
VTI1B (UniProt Q9UEU0) -0.026
UBE2Q1 (UniProt Q7Z7E8) 0.006
TMEM106B (UniProt Q9NUM4) -0.032
TMEM164 (UniProt Q5U3C3) -0.031
USP48 isoform 8 (UniProt Q86UV5) -0.03
USP15 (UniProt Q9Y4E8) -0.018
UFD1 isoform 1 (UniProt Q92890) -0.043
WDR46 (UniProt O15213) 0.156
USP14 (UniProt P54578) -0.051
XPNPEP3 (UniProt Q9NQH7) -0.032
UCHL5 (UniProt Q9Y5K5) -0.044
VPS16 (UniProt Q9H269) -0.065
VAMP7 (UniProt P51809) -0.111
XPO1 (UniProt O14980) -0.123
TNFRSF10A (UniProt O00220) 0.058
UBLCP1 (UniProt Q8WVY7) -0.013
TMEM189-UBE2V1 (UniProt I3L0A0) -0.024
WASH2P (UniProt Q6VEQ5) -0.055
VTI1A (UniProt Q96AJ9) -0.023
TNNC2 (UniProt P02585) 0.007
TMEM223 (UniProt A0PJW6) -0.112
U2AF1 isoform 2 (UniProt Q01081) 0.055
XRCC5 (UniProt P13010) 0.014
TNPO1 (UniProt Q92973) -0.023
VPS52 (UniProt Q8N1B4) 0.088
TMEM263 (UniProt Q8WUH6) -0.09
USP25 isoform 3 (UniProt Q9UHP3) -0.039
VPS50 (UniProt Q96JG6) -0.157
UBAP1 isoform 4 (UniProt Q9NZ09) -0.014
TNPO2 (UniProt O14787) -0.194
VPS18 (UniProt Q9P253) -0.053
TRIM28 (UniProt Q13263) -0.031

These targets were tested with COc1cc(Nc2ncc3c(n2)-c2ccc(Cl)cc2C(c2c(F)cccc2OC)=NC3)ccc1C(=O)O [alisertib] in the same assay as above.
Method in brief: as §1

log2 fold change, inactive:
TSG101 (UniProt Q99816) -0.049
VTA1 (UniProt Q9NP79) -0.014
VDAC1 (UniProt P21796) -0.033
WASHC2C, A0A096LPC5 -0.042
VTI1B (UniProt Q9UEU0) 0.046
UBE2Q1 (UniProt Q7Z7E8) -0.055
TMEM106B (UniProt Q9NUM4) -0.012
TMEM164 (UniProt Q5U3C3) 0.211
USP48 isoform 8 (UniProt Q86UV5) 0.12
USP15 (UniProt Q9Y4E8) -0.043
UFD1 isoform 1 (UniProt Q92890) -0.023
WDR46 (UniProt O15213) -0.162
USP14 (UniProt P54578) -0.057
XPNPEP3 (UniProt Q9NQH7) -0.011
UCHL5 (UniProt Q9Y5K5) -0.048
VPS16 (UniProt Q9H269) -0.056
VAMP7 (UniProt P51809) -0.072
XPO1 (UniProt O14980) -0.003
TNFRSF10A (UniProt O00220) -0.021
UBLCP1 (UniProt Q8WVY7) 0.028
TMEM189-UBE2V1 (UniProt I3L0A0) -0.105
WASH2P (UniProt Q6VEQ5) -0.027
VTI1A (UniProt Q96AJ9) -0.039
TNNC2 (UniProt P02585) -0.172
TMEM223 (UniProt A0PJW6) -0.046
U2AF1 isoform 2 (UniProt Q01081) -0.019
XRCC5 (UniProt P13010) 0.061
TNPO1 (UniProt Q92973) -0.074
VPS52 (UniProt Q8N1B4) -0.069
TMEM263 (UniProt Q8WUH6) -0.043
USP25 isoform 3 (UniProt Q9UHP3) 0.027
VPS50 (UniProt Q96JG6) 0.019
UBAP1 isoform 4 (UniProt Q9NZ09) -0.034
TNPO2 (UniProt O14787) -0.071
VPS18 (UniProt Q9P253) -0.102
TRIM28 (UniProt Q13263) -0.087
